Results filed as inconclusive are left out. Calls of active or inactive are those of the source. How the source made its calls: active means hit-call score of the fitted dose curve at least 0.9, where 1 is the maximum; inconclusive means response in the unintended direction; inactive means score below 0.9.

These results are taken from PubChem BioAssay (EPA / NIEHS).

Read-out in this test: ABC Transporter (ABCB11), ABCB11 (gene 8647)
Briefly: CLD_ABCB11_48hr: CellzDirect (CLD) Gene Expression Assay for ABC Transporter (ABCB11) at 48 hours (AID 2283697). The protocol: CLD_48hr is a cell-based, multiplexed-readout assay that uses hepatocyte, a human liver primary cell, with measurements taken at 48 hours after chemical dosing in a 96-well plate.CLD_ABCB11_48hr is one of 16 assay component(s) measured or calculated from the CLD_48hr assay. It is designed to make measurements of mRNA induction, a form of inducible reporter, as detected with chemiluminescence signals by Quantitative Nuclease Protection Assay (qNPA) technology.Data from the assay component CLD_ABCB11_48hr was analyzed at the endpoint, CLD_ABCB11_48hr, in the positive analysis fitting direction relative to DMSO as the negative control and baseline of activity. Using a type of inducible reporter, gain-of-signal activity can be used to understand changes in the reporter gene as they relate to the gene ABCB11. Furthermore, this assay endpoint can be referred to as a primary readout. To generalize the intended target to other relatable targets, this assay endpoint is annotated to the transporter intended target family, where subfamily is ABC transporter.
Human hepatocyte cultures were treated daily for two consecutive days with fresh dosing solutions containing appropriate concentrations of the 320 ToxCast chemicals (chemical identities were blinded to CellzDirect and other ToxCast collaborators), vehicle control (0.2% DMSO), and positive control inducers as summarized in Table 1. Due to the large number of treatment groups and chemicals examined, the ToxCast chemicals were divided into two groups (spanning two independent cultures of hepatocytes from separate donor preparations (Hu778: ToxCast plates 1 and 2; Hu776: ToxCast plates 3 and 4). Each preparation of human hepatocyte cultures was treated with respective vehicle control, medium only control, set of six positive controls/reference chemicals for the five hepatic receptor pathways, and a subset of eight of the ToxCast chemicals (indoxacarb, pyrithiobac-sodium, norflurazon, cyhalofop-butyl, methomyl, thiram, acetochlor, and propiconazole). These replicate data, coupled with internal replicates designed within the blinded ToxCast chemical library, provided additional data to evaluate interindividual differences between hepatocyte preparations and their potential impact on chemical profiles.Cell morphology and integrity were evaluated using phase-contrast microscopy as an indicator of hepatocyte cell health (Tyson & Green, 1987). Cultures for each treatment group (i.e., media, vehicle [0.2% DMSO], positive control inducers [multiple concentrations], and the ToxCast chemicals [multiple concentrations]) were observed and cell morphology was assessed relative to vehicle control cultures at each harvest time point (0, 6, 24, or 48 h). […] Images were evaluated at the conclusion of the study to assess changes in cell integrity and account for the effects of chemical exposure on uncharacteristic changes in concentration-dependent gene expression profiles. The results from these determinations of apparent cytotoxicity were annotated (yes/no) alongside the corresponding qNPA data for reference.At the conclusion of each treatment period, hepatocyte cultures (96-well) were washed with 1 volume of HBSS, lysed by addition of 25 ul ArrayPlate lysis buffer (HTG, Tucson, AZ), and 70 ul/well of Denaturation Oil, denatured by incubation at 95C for 10 min, and frozen at approximately -70C until analysis by nuclease protection assay (qNPA) (Roberts et al., 2007). For qNPA analysis, cell lysates were thawed at 50C for approximately 30 min, qNPA probes were added, and samples were incubated at 95C for 10 min to begin the detection process by denaturing the target RNA, dissociating the duplexes and secondary structure hybridization. At the conclusion of the hybridization period, S1 nuclease reagent was added to each sample to digest all nonprotected nucleotides at 50C for 60-90 min. […]
`COC(=O)c1c(Cl)nn(C)c1S(=O)(=O)NC(=O)Nc1nc(OC)cc(OC)n1`: the compound was classed as inactive.

Regarding `CCNc1nc(N)nc(Cl)n1`, the compound was classed as inactive.

In the case of `CCCCC(CC)COC(=O)c1ccccc1C(=O)O` (stereo unspecified), the result was inactive.

In the case of `CCCCCOC(=O)COc1cc(N2C(=O)C3=C(CCCC3)C2=O)c(F)cc1Cl`, the result was inactive.

In the case of `OB(O)O`, the result was inactive.

`CC1(C)C(C=C(Cl)Cl)C1C(=O)OCc1cccc(Oc2ccccc2)c1` (stereo unspecified): the result was inactive.

Consider `CCOC(=O)C(C)Oc1ccc(Oc2cnc3cc(Cl)ccc3n2)cc1` (stereo unspecified), for which the compound was called inactive.

With `CCCOC(=O)c1ccc(C(=O)OCCC)nc1`, the call was inactive.

In the case of `CCC(C)OC(=O)N1CCCCC1CCO` (stereo unspecified), the result was inactive.

Take `C#CCOC(=O)[C@@H](C)Oc1ccc(Oc2ncc(Cl)cc2F)cc1`: the call was inactive.

Regarding `COCCO`, the call was inactive.

As for `c1ccc(Nc2ccccc2)cc1`, the compound was classed as inactive.

For the compound `N#CSCSc1nc2ccccc2s1`, the AC50 – broadly, the concentration at which the activity in the assay is half-maximal – is 34.1 µM (active).

For `CCOC(=O)[C@H](C)Oc1ccc(Oc2nc3ccc(Cl)cc3o2)cc1`, the outcome was inactive.

Take `CCCN(CCC)C(=O)SCC`: the compound was classed as inactive.

In the case of `O=C(Nc1ccc([N+](=O)[O-])cc1Cl)c1cc(Cl)ccc1O`, the compound was classed as inactive.
